In paper PMC5540273 (PLoS ONE, 2017):

Key:
Conditions in all cases: concentration: 1 μM, replicates: in singlicate; n = 1
PRKCD = tested on: PRKCD
PRKCE = tested on: PRKCE
PRKCH = tested on: PRKCH
PRKCI = tested on: PRKCI
PRKCQ = tested on: PRKCQ
PRKD1 = tested on: PRKD1
PRKD2 = tested on: PRKD2
PRKD3 = tested on: PRKD3
PRKG1 = tested on: PRKG1
PRKG2 = tested on: PRKG2
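Also: KINOMEscan kinase panel screen.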

Row | SMILES | %Inh (PRKCD) [%] | %Inh (PRKCE) [%] | %Inh (PRKCH) [%] | %Inh (PRKCI) [%] | %Inh (PRKCQ) [%] | %Inh (PRKD1) [%] | %Inh (PRKD2) [%] | %Inh (PRKD3) [%] | %Inh (PRKG1) [%] | %Inh (PRKG2) [%]
1 | Cc1cc(N2CCC(NS(=O)(=O)c3ccc(F)cc3)CC2)nc(Nc2cccc(C#N)c2)n1.O=C(O)C(F)(F)F [GSK1653537] | 3 | 0 | 27 | 12 | 19 | 35 | 31 | 43 | 3 | 0
2 | Oc1ccc2ncnc(Nc3ccc(OCc4ccccc4)cc3)c2c1 [GI262866] | 0 | 0 | 6 | 27 | 15 | 0 | 0 | 30 | 0 | 0
3 | CNc1nccc(-c2c(-c3ccc(F)cc3)ncn2C2CCN(C)CC2)n1 [SB-222903] | 10 | 2 | 0 | 0 | 0 | 0 | 19 | 0 | 14 | 0
4 | Fc1cccc(COc2ccc(Nc3ncnc4cc[nH]c34)cc2Cl)c1 | 14 | 0 | 0 | 12 | 10 | 0 | 25 | 0 | 2 | 13
5 | OCCOCCn1ccc2ncnc(Nc3ccc(Oc4cccc(Cl)c4)c(Cl)c3)c21 | 28 | 2 | 0 | 0 | 0 | 0 | 0 | 0 | 4 | 0
